Data: PubChem BioAssay
For some assays here: Entries with a potency or affinity are not part of this list. Active and inactive are the calls of the source. Unless noted, no rule for the calls is given here.

Tests used:
[1] = antimalarial activity against Dd2 strain (AID 2302;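 active = growth inhibition above 50% at the single 2 µM test dose, taken to imply half-maximal potency below 2 µM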;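 also: 0% = DMSO untreated growth and 100% = chloroquine plus artemisinin killed control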); settings: P. falciparum Dd2 in RBCs, LDH growth readout, 72 h; at 2 µM; active compounds read high
[2] = human hepatoma cell viability loss – ATP luminescence, cytotoxicity control for P. falciparum antimalarial project, primary screen (AID 2303;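 active = inhibition above 50%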;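 also: 0% = DMSO wells and 100% = digitonin-killed cells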); settings: HepG2 viability, 24-48 h, at 10 µM, active compounds read high
[3] = target: L-lactate dehydrogenase (Plasmodium falciparum (isolate CDC / Honduras)) (UniProt Q27743); assay: PfLDH activity inhibition – cell lysate, 3D7 strain, counter-screen for P. falciparum growth inhibition project (AID 2304);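 also: 0% = vehicle and 100% = reference inhibitor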; settings: P. falciparum 3D7 crude extract, LDH APAD/NBT absorbance; at 2 µM; active compounds read high
[4] = inhibition of 3D7 malaria parasite growth – strain 3D7 (AID 2306);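 also: 0% = DMSO wells and 100% = chloroquine plus artemisinin control wells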; settings: P. falciparum 3D7 erythrocytic growth, LDH absorbance, 72 h; at 2 µM; active compounds read high
[5] = target: Calcium-dependent protein kinase 1 (Plasmodium falciparum (isolate 3D7)) (UniProt P62344); assay: PfCDPK1 kinase inhibitors, biochemical, TCAMS library (AID 1159585; cut-off not given, nearly all actives have IC50 up to about 0.98 µM;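 also: inhibitors leave more ATP so luminescence rises with inhibition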); settings: recombinant PfCDPK1, Kinase-Glo ATP depletion luminescence
[6] = target: Plasmodium falciparum protein kinase 6 (PK6, PF3D7_1337100) (UniProt Q8IDW1); assay: PfPK6 kinase inhibitors, biochemical, TCAMS library (AID 1159586); settings: recombinant PfPK6, Kinase-Glo ATP depletion luminescence
[7] = target: Protein kinase 7 (PK7), Plasmodium falciparum 3D7 (PF3D7_0213400) (UniProt Q7YTF7); assay: inhibition of Plasmodium PK7 catalytic activity – biochemical, TCAMS antimalarial set, Kinase-Glo luminescence (AID 1159587); settings: recombinant PfPK7, Kinase-Glo ATP depletion luminescence
[8] = target: Calcium-dependent protein kinase 4 (Plasmodium falciparum (isolate 3D7)) (UniProt Q8IBS5); assay: PfCDPK4 kinase inhibitors, biochemical, TCAMS library (AID 1159588; cut-off not given, nearly all actives have IC50 up to about 0.91 µM); settings: recombinant PfCDPK4, Kinase-Glo ATP depletion luminescence
Chain of Calcium-dependent protein kinase 4 (Plasmodium falciparum (isolate 3D7)) (Q8IBS5 whole entry, looked up): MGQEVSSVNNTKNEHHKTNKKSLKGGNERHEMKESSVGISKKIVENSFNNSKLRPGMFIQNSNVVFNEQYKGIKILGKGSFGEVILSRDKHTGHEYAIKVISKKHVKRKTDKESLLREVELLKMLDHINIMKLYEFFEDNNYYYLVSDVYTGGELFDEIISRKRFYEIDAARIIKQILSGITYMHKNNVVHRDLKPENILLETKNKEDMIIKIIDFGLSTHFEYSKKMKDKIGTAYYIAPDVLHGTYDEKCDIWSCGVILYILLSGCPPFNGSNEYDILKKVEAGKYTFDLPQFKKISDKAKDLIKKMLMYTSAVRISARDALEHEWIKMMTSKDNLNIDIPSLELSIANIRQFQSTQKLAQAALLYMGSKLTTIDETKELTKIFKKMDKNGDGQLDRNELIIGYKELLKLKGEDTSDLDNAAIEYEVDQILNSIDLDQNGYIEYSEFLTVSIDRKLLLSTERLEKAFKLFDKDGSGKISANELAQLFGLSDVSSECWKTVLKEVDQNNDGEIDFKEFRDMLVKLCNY

Chain of Plasmodium falciparum protein kinase 6 (PK6, PF3D7_1337100) (Q8IDW1 1-305): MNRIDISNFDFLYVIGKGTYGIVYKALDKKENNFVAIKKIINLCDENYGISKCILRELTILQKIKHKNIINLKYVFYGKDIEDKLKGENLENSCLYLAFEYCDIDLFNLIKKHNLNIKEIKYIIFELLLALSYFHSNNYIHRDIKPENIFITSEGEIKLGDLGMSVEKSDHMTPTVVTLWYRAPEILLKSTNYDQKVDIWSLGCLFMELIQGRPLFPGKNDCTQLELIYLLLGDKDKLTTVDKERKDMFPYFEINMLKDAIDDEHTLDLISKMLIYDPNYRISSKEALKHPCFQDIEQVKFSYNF
Chain of L-lactate dehydrogenase (Plasmodium falciparum (isolate CDC / Honduras)) (Q27743 whole entry, looked up): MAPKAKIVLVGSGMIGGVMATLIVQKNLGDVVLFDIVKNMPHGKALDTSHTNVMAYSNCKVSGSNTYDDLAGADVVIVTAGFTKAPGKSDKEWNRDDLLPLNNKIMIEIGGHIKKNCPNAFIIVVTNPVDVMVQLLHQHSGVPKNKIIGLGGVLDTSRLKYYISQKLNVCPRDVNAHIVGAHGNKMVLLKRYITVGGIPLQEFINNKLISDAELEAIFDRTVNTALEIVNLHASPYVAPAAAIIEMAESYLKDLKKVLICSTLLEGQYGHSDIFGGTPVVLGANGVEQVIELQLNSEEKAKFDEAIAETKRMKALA
Chain of Calcium-dependent protein kinase 1 (Plasmodium falciparum (isolate 3D7)) (P62344 whole entry, looked up): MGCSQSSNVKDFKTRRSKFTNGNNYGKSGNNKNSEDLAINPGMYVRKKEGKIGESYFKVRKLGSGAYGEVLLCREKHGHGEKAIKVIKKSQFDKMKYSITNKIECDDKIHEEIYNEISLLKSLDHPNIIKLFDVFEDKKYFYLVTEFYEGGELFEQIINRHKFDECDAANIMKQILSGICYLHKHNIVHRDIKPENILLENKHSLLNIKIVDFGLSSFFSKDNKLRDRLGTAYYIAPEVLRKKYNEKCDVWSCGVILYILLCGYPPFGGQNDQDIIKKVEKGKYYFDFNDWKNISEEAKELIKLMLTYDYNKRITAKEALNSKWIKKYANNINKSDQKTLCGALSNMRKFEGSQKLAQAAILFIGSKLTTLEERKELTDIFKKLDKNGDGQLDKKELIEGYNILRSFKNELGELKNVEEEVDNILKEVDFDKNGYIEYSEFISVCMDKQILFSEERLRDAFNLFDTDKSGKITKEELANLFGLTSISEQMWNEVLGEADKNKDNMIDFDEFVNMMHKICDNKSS
Chain of Protein kinase 7 (PK7), Plasmodium falciparum 3D7 (PF3D7_0213400) (Q7YTF7 1-343): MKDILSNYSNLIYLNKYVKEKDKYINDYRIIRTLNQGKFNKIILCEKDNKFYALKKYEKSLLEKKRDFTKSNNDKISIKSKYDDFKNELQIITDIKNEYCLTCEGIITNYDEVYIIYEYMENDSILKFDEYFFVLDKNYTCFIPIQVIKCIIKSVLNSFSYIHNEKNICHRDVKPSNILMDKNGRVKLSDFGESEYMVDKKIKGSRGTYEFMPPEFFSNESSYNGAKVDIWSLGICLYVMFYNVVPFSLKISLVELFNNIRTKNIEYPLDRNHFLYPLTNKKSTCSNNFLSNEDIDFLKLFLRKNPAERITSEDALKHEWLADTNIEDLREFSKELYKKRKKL

O=C(Nc1cc(C(F)(F)F)ccc1N1CCOCC1)C(Cl)(Cl)Cl
active: growth inhibition [1] 100% | growth inhibition [4] 100%
inactive: inhibition [2] -5% | inhibition [3] 5% | outcome [5] | outcome [6] | outcome [7] | outcome [8]

Oc1ccccc1N1CCN(c2ccc(-c3nc4ccccc4[nH]3)cn2)CC1
active: growth inhibition [1] 50% | growth inhibition [4] 97%
inactive: inhibition [2] -12% | inhibition [3] -2% | outcome [5] | outcome [6] | outcome [7] | outcome [8]

Cc1ccc(CN=C(N)NC(=O)c2nc(Cl)c(NCc3ccc(Cl)cc3)nc2N)c(C)c1
inactive: inhibition [2] 28% | inhibition [3] -5% | outcome [5] | outcome [6] | outcome [7] | outcome [8]
active: growth inhibition [1] 100% | growth inhibition [4] 101%

Nc1cccc(CNCc2cccc(-c3ccc(-c4nc5ccccc5[nH]4)s3)c2)c1
inactive: inhibition [2] 8% | inhibition [3] -1% | outcome [5] | outcome [6] | outcome [7] | outcome [8]
active: growth inhibition [1] 90% | growth inhibition [4] 101%

O=C(Nc1cccc(-c2ccc(CN3CCCC3)cc2)c1)c1cccc(Cl)c1
active: growth inhibition [1] 61% | growth inhibition [4] 100%
inactive: inhibition [2] 32% | inhibition [3] -3% | outcome [5] | outcome [6] | outcome [7] | outcome [8]

COc1ccc2ccccc2c1CCCCN1CCN(CC(c2ccc(F)cc2)N2CCC(N3CCCC3)CC2)CC1 (stereo not given)
inactive: inhibition [3] 7% | outcome [5] | outcome [6] | outcome [7] | outcome [8]
active: growth inhibition [1] 73% | inhibition [2] 74% | growth inhibition [4] 99%

CCN(CC)S(=O)(=O)c1ccc(Cl)c(C(=O)Nc2ccc3nc(C)sc3c2)c1
active: growth inhibition [1] 94% | growth inhibition [4] 96%
inactive: inhibition [2] 9% | inhibition [3] -4% | outcome [5] | outcome [6] | outcome [7] | outcome [8]

O=C(NCC1CCCCC1)c1cc(=O)c2ccccc2o1
inactive: inhibition [2] -1% | inhibition [3] -2% | outcome [5] | outcome [6] | outcome [7] | outcome [8]
active: growth inhibition [1] 77% | growth inhibition [4] 98%

N#Cc1cccc(C(=O)Nc2ccc(-c3nc4ccccc4[nH]3)cc2)c1
active: growth inhibition [4] 91%
inactive: growth inhibition [1] 38% | inhibition [2] 33% | inhibition [3] -2% | outcome [5] | outcome [6] | outcome [7] | outcome [8]

CC(=O)Nc1ccc(CN2CCC(CNC(=O)c3cc(-c4cccc(Cl)c4)cs3)C2)cc1 (stereo not given)
inactive: growth inhibition [1] 1% | inhibition [2] 24% | inhibition [3] 2% | outcome [5] | outcome [6] | outcome [7] | outcome [8]
active: growth inhibition [4] 91%

Cc1ccc(Cn2nc(Cl)c(N3CCNCC3)cc2=O)cc1NC(=O)Nc1ccc(-c2ccccc2)cc1
inactive: inhibition [3] -5% | outcome [5] | outcome [6] | outcome [7] | outcome [8]
active: growth inhibition [1] 97% | inhibition [2] 100% | growth inhibition [4] 98%

COc1ccc(-n2c(=O)c3c(n4c(SC(C)C)nnc24)-c2ccccc2CC32CCCCC2)cc1
active: growth inhibition [4] 99%
inactive: growth inhibition [1] 15% | inhibition [2] -3% | inhibition [3] -1% | outcome [5] | outcome [6] | outcome [7] | outcome [8]

COc1ccc2ccc(OC)c(CNCCCCCCNCc3c(OC)ccc4ccc(OC)cc34)c2c1
inactive: growth inhibition [1] 32% | inhibition [3] -6% | outcome [5] | outcome [6] | outcome [7] | outcome [8]
active: inhibition [2] 100% | growth inhibition [4] 101%

CCCn1c(Sc2ccc(C#N)c([N+](=O)[O-])c2)nnc1-c1ccc(N(C)C)cc1
inactive: inhibition [2] 18% | inhibition [3] 7% | outcome [5] | outcome [6] | outcome [7] | outcome [8]
active: growth inhibition [1] 98% | growth inhibition [4] 97%

CCOc1ccc(C(=O)Nc2cc(Br)c3c(c2)CNCC3)cc1C#N
active: growth inhibition [4] 97%
inactive: growth inhibition [1] 32% | inhibition [2] 17% | inhibition [3] -6% | outcome [5] | outcome [6] | outcome [7] | outcome [8]

COc1cc(NC(=O)CCCCCCCCN2CCN(C)CC2)c2ncccc2c1
inactive: growth inhibition [1] 36% | inhibition [2] 8% | inhibition [3] -1% | outcome [5] | outcome [6] | outcome [7] | outcome [8]
active: growth inhibition [4] 82%

Cc1cccc(NC(=S)NC2CCN(CCCCCNC(=O)/C=C/c3ccc(Cl)c(Cl)c3)CC2)c1
inactive: growth inhibition [1] 19% | inhibition [2] 14% | inhibition [3] 4% | outcome [5] | outcome [6] | outcome [7] | outcome [8]
active: growth inhibition [4] 97%

O=C(C=Cc1ccc(Cl)c(Cl)c1)NCCCCCN1CCC(CCNC(=O)/C=C/c2ccccc2)CC1
inactive: growth inhibition [1] 1% | inhibition [2] 25% | inhibition [3] -7% | outcome [5] | outcome [6] | outcome [7] | outcome [8]
active: growth inhibition [4] 97%

Cc1cc(=O)[nH]c(/N=C(/N)NOCc2ccccc2)n1
active: growth inhibition [4] 101%
inactive: growth inhibition [1] 1% | inhibition [2] 0% | inhibition [3] 0% | outcome [5] | outcome [6] | outcome [7] | outcome [8]

Cn1cccc1CCNCc1ccc(-c2cccc(-c3nc4ccccc4[nH]3)c2)cc1
active: growth inhibition [1] 66% | growth inhibition [4] 88%
inactive: inhibition [2] 1% | inhibition [3] 3% | outcome [5] | outcome [6] | outcome [7] | outcome [8]

O=C(/C=C/c1ccc(Cl)c(Cl)c1)NCCCCCN1CCC(NC(=O)Nc2ccc(Br)cc2)CC1
inactive: growth inhibition [1] 7% | inhibition [2] 36% | inhibition [3] -3% | outcome [5] | outcome [6] | outcome [7] | outcome [8]
active: growth inhibition [4] 101%

CCCNCc1ccc(-c2ccc(CN(CC3CCCO3)C(=O)COc3ccccc3Cl)cc2)nc1 (stereo not given)
inactive: growth inhibition [1] 11% | inhibition [2] 5% | inhibition [3] -3% | outcome [5] | outcome [6] | outcome [7] | outcome [8]
active: growth inhibition [4] 89%

Cc1nc2ccc(NC(=O)Nc3ccnc4ccc(C(F)(F)F)cc34)cc2o1
active: growth inhibition [4] 89%
inactive: growth inhibition [1] 24% | inhibition [2] 20% | inhibition [3] -7% | outcome [5] | outcome [6] | outcome [7] | outcome [8]

COc1nc(-n2ccc(=N)cc2)nc2ccccc12
inactive: growth inhibition [1] 45% | inhibition [2] 15% | inhibition [3] 1% | outcome [5] | outcome [6] | outcome [7] | outcome [8]
active: growth inhibition [4] 90%

O=C(Nc1ccc(OC2CCN(Cc3ccc(F)cc3)C2)cc1)c1cccs1 (stereo not given)
inactive: inhibition [2] 2% | inhibition [3] 4% | outcome [5] | outcome [6] | outcome [7] | outcome [8]
active: growth inhibition [1] 92% | growth inhibition [4] 94%

COc1cc(OC)nc(-c2cccc(NC(=O)c3ccc4c(=O)n(CCN5CCCCC5)cnc4c3)c2)n1
inactive: inhibition [2] 11% | inhibition [3] -1% | outcome [5] | outcome [6] | outcome [7] | outcome [8]
active: growth inhibition [1] 86% | growth inhibition [4] 100%

Cc1ccc(O)cc1Nc1ccnc2cc(-c3ccc(CN4CCCCC4)o3)ccc12
inactive: inhibition [2] 16% | inhibition [3] 0% | outcome [5] | outcome [6] | outcome [7] | outcome [8]
active: growth inhibition [1] 99% | growth inhibition [4] 100%

Cc1cccc2[nH]c(-c3cccc(-c4cccc(NC(=O)c5cn(C)c(=O)n5C)c4)c3)nc12
inactive: inhibition [2] 5% | inhibition [3] -5% | outcome [5] | outcome [6] | outcome [7] | outcome [8]
active: growth inhibition [1] 80% | growth inhibition [4] 99%

Cc1cccc(/C=C/C(=O)NC2CCC(N3CCC(c4ccccc4C)CC3)CC2)c1 (stereo not given)
inactive: growth inhibition [1] 20% | inhibition [3] -3% | outcome [5] | outcome [6] | outcome [7] | outcome [8]
active: inhibition [2] 67% | growth inhibition [4] 92%

O=[N+]([O-])c1ccc(C(O)P(=O)(c2ccccc2)c2ccccc2)cc1 (stereo not given)
inactive: growth inhibition [1] 1% | inhibition [2] 1% | inhibition [3] 0% | outcome [5] | outcome [6] | outcome [7] | outcome [8]
active: growth inhibition [4] 98%

COc1cc(F)c2ncc(F)c(CCN3C[C@H](CNCc4ccc5c(n4)NC(=O)CS5)[C@H](O)C3)c2c1
inactive: growth inhibition [1] 47% | inhibition [2] 10% | inhibition [3] 2% | outcome [5] | outcome [6] | outcome [7] | outcome [8]
active: growth inhibition [4] 91%

CCc1cn2c3c(cc(C(=O)N[C@@H](Cc4cccc(F)c4)[C@H](O)CNC4CC4)cc13)N(C)S(=O)(=O)CC2
active: growth inhibition [1] 98% | growth inhibition [4] 98%
inactive: inhibition [2] 2% | inhibition [3] 1% | outcome [5] | outcome [6] | outcome [7] | outcome [8]

COc1cc(Nc2ccc3cc(S(=O)(=O)N4CCCCC4C)ccc3n2)cc(OC)c1OC (stereo not given)
active: growth inhibition [1] 78% | growth inhibition [4] 88%
inactive: inhibition [2] -5% | inhibition [3] -1% | outcome [5] | outcome [6] | outcome [7] | outcome [8]

CCN1CCC(N(Cc2ccc(-c3ccc(C(F)(F)F)cc3)cc2)C(=O)CCCCn2c(CCc3cccc(F)c3F)nc(=O)c3ccccc32)CC1
active: growth inhibition [1] 77% | inhibition [2] 54% | growth inhibition [4] 90%
inactive: inhibition [3] 4% | outcome [5] | outcome [6] | outcome [7] | outcome [8]

c1cc(CN2CCN(CCN3CCOCC3)CC2)cc(-c2csc(-c3nc4ccccc4[nH]3)c2)c1
inactive: inhibition [2] 27% | inhibition [3] -8% | outcome [5] | outcome [6] | outcome [7] | outcome [8]
active: growth inhibition [1] 99% | growth inhibition [4] 100%

CC(=O)c1ccccc1OCCSc1nnc(Cc2cccs2)n1C1CCCCC1
inactive: growth inhibition [1] 1% | inhibition [2] 19% | inhibition [3] -5% | outcome [5] | outcome [6] | outcome [7] | outcome [8]
active: growth inhibition [4] 87%

CCC[C@@H]([C@@H](CC(C)C)C(=O)N[C@H](C(=O)Nc1nccs1)C(C)(C)SCCNC(=O)OCC)N(O)C=O
active: growth inhibition [1] 97% | growth inhibition [4] 95%
inactive: inhibition [2] -8% | inhibition [3] -7% | outcome [5] | outcome [6] | outcome [7] | outcome [8]

CS(=O)(=O)c1ccc(CCNCc2ccc(-c3ccc(CNC4Cc5ccccc5C4)cc3)nc2)cc1
active: growth inhibition [1] 80% | growth inhibition [4] 100%
inactive: inhibition [2] 18% | inhibition [3] -3% | outcome [5] | outcome [6] | outcome [7] | outcome [8]

CC(C)CCN1CCC(Oc2ccc(NC(=O)c3ccc(F)cc3)cc2Cl)CC1
active: growth inhibition [1] 88% | growth inhibition [4] 98%
inactive: inhibition [2] 33% | inhibition [3] 4% | outcome [5] | outcome [6] | outcome [7] | outcome [8]

COc1ccc(CCNCCCCCCNCCc2ccccc2Cl)cc1OC
active: growth inhibition [4] 96%
inactive: growth inhibition [1] 3% | inhibition [2] 13% | inhibition [3] -1% | outcome [5] | outcome [6] | outcome [7] | outcome [8]
